These results are taken from PMC7862700, “An all-to-all approach to the identification of sequence-specific readers for epigenetic DNA modifications on cytosine”.

Common to all, as to assay: DAPPL (digital affinity profiling via proximity ligation, sequencing); 10 mM Tris-HCl pH 7.5, 50 mM NaCl, 1 mM DTT, 4% glycerol, room temperature, 30 min; GST-TFs on glutathione beads, 16-mer random dsDNA library, 0.1% formaldehyde crosslink after washing; high values mean tight binding
One experiment has as its target T1, FEV (Homo sapiens, UniProt Q99581 1-238).
T1 sequence: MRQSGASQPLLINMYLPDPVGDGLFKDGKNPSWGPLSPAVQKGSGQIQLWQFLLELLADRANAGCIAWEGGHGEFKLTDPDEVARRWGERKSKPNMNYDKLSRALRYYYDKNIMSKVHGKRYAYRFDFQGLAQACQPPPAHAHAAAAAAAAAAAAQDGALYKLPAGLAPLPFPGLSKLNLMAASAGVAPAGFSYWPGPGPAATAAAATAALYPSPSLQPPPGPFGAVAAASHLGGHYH
The settings on record: protein: recombinant; tags: N-terminal GST; dsDNA, one strand shown. In a few lines: (§1)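 Binding signal is given per hexamer as its read frequency for a factor divided by its frequency in the tag-only sample. GST-fused human transcription factors were expressed in yeast, captured on glutathione beads, barcoded with DNA and pooled with that sample, then incubated with 200 nmole of a 16-mer random double-stranded DNA library in Tris/NaCl/DTT/glycerol buffer for 30 min at room temperature. The pools were then washed, crosslinked, proximity-ligated, amplified by PCR and sequenced on an Illumina NextSeq500.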

In a further experiment the target is ETV5 (Homo sapiens, UniProt P41161 1-510). The settings on record: protein: recombinant; tags: N-terminal GST; dsDNA, one strand shown. Summed up: as §1
ETV5, sequence (P41161 whole entry): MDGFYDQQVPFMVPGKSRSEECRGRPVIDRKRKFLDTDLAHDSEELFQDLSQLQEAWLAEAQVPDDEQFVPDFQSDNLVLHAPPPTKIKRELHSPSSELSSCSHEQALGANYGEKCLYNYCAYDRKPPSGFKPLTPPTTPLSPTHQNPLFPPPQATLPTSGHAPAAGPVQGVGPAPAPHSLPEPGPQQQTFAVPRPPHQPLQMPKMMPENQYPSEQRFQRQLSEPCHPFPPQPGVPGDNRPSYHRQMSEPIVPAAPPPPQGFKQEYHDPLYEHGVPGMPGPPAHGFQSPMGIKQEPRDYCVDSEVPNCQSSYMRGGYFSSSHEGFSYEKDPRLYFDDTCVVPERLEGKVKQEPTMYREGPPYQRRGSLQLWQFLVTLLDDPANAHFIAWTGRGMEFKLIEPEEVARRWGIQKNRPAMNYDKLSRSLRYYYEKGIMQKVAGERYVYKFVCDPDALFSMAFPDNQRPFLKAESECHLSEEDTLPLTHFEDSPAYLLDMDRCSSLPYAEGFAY
For the next experiment, the target named is HSF1 (Homo sapiens, UniProt Q00613 1-529). The note with it: protein: recombinant; tags: N-terminal GST; chain copies: 3; dsDNA, one strand shown. Summed up:
as §1

For another experiment, the target named is T2, SPIC (Homo sapiens, UniProt Q8N5J4 1-248).
T2 sequence: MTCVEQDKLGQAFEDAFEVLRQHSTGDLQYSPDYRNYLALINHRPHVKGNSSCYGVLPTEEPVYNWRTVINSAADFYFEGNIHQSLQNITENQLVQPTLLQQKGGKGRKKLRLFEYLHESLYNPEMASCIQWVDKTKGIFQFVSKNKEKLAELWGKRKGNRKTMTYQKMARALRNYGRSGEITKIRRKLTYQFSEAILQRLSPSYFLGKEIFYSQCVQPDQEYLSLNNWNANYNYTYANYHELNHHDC
The settings on record: protein: recombinant; tags: N-terminal GST; dsDNA, one strand shown. Summed up:
as §1

In the next experiment the target is ELF4 (Homo sapiens, UniProt Q99607 1-663). The settings on record: protein: recombinant; tags: N-terminal GST; dsDNA, one strand shown. In a few lines: as §1
ELF4, sequence (Q99607 whole entry): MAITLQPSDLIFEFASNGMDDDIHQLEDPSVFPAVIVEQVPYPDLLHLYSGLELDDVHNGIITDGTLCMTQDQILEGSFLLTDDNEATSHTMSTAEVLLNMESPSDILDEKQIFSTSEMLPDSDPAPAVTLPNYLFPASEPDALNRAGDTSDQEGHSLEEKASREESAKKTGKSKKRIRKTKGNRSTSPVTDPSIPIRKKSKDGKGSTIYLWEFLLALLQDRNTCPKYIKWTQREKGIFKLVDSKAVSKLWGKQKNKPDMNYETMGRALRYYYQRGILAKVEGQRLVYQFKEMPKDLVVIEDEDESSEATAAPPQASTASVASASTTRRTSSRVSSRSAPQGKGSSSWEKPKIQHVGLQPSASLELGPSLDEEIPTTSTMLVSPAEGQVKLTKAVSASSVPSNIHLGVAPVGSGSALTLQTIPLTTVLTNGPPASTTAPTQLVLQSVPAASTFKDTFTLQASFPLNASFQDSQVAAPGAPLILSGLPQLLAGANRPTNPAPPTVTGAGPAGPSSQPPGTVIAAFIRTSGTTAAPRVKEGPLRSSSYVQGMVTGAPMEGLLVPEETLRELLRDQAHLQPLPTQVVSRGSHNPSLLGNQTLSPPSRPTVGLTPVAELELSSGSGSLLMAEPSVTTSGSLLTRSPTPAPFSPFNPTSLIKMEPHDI
Another experiment addresses T3, ELK4 (Homo sapiens, UniProt P28324-2 1-405).
T3 sequence: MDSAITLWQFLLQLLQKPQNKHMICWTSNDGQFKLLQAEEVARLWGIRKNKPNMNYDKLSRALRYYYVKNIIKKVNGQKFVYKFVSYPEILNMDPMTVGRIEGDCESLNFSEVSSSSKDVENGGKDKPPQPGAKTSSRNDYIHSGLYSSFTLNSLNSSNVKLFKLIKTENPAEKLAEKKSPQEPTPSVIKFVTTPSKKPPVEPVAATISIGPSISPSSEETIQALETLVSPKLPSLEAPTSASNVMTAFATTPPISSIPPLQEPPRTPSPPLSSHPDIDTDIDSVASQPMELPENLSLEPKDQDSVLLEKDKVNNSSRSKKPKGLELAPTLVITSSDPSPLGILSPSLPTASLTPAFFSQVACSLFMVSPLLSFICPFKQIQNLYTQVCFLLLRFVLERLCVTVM
The note with it: protein: recombinant; tags: N-terminal GST; dsDNA, one strand shown. In a few lines: as §1

In the next experiment the target is T4, ETV2 (Homo sapiens, UniProt O00321 1-342).
T4 sequence: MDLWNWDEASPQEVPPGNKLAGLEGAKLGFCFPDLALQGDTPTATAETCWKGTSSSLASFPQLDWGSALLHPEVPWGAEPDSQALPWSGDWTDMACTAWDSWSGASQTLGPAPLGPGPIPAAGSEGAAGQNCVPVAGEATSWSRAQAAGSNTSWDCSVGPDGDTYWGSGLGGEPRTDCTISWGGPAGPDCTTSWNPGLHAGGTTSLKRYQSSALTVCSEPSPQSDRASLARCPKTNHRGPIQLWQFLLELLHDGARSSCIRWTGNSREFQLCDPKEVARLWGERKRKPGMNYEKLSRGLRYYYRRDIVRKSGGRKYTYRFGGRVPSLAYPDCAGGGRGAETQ
The settings on record: protein: recombinant; tags: N-terminal GST; dsDNA, one strand shown. Summed up: as §1

The target in the next experiment is T5, ELF3 (Homo sapiens, UniProt P78545 1-371).
T5 sequence: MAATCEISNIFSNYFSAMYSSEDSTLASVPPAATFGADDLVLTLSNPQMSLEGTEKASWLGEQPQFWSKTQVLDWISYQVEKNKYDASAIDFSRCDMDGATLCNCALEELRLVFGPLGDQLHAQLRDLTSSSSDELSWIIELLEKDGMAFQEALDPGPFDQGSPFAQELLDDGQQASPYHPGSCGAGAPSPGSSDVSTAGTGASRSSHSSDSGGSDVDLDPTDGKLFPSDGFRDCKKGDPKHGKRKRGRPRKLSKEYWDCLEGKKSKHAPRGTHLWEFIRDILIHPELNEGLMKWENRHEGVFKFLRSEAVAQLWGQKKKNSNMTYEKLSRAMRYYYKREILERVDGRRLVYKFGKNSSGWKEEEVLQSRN
The settings on record: protein: recombinant; tags: N-terminal GST; dsDNA, one strand shown. Summed up: as §1

Another experiment concerns the target CRX (Homo sapiens, UniProt O43186 1-299). The settings on record: protein: recombinant; tags: N-terminal GST; dsDNA, one strand shown. Summed up:
as §1

The target of another experiment is ETV1 (Homo sapiens, UniProt P50549 1-477). The note with it: protein: recombinant; tags: N-terminal GST; dsDNA, one strand shown. In a few lines:
as §1

The next experiment addresses T6, ERF (Homo sapiens, UniProt P50548 1-548).
T6 sequence: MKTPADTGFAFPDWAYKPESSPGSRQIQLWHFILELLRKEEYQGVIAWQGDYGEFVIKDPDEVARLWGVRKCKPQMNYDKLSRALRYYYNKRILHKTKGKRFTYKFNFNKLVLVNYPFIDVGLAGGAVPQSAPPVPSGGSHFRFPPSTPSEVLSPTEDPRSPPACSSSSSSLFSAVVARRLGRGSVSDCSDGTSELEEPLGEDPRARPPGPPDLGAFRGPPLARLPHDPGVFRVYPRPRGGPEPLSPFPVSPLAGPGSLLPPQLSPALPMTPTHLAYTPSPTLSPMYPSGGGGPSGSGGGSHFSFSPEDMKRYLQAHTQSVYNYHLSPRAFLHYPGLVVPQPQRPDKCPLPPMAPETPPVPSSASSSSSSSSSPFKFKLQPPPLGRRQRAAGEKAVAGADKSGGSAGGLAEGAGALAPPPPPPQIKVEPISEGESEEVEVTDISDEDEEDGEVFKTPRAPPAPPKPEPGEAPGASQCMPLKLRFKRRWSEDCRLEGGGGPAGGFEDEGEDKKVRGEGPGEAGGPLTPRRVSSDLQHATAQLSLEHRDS
The note with it: protein: recombinant; tags: N-terminal GST; dsDNA, one strand shown. Summed up: as §1

Another experiment addresses T7, ETV3L (Homo sapiens, UniProt Q6ZN32 1-361).
T7 sequence: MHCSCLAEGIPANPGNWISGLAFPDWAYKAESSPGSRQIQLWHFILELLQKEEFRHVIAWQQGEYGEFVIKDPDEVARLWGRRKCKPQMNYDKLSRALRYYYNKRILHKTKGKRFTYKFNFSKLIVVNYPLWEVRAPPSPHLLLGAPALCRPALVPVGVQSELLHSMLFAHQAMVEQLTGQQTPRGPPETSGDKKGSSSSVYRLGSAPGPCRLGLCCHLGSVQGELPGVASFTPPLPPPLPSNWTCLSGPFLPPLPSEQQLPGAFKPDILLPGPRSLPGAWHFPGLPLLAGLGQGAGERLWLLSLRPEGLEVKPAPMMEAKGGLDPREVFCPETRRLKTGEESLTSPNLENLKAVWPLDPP
The note with it: protein: recombinant; tags: N-terminal GST; dsDNA, one strand shown. In a few lines: as §1

In the next experiment the target is T8, ETS2 (Homo sapiens, UniProt P15036 1-469).
T8 sequence: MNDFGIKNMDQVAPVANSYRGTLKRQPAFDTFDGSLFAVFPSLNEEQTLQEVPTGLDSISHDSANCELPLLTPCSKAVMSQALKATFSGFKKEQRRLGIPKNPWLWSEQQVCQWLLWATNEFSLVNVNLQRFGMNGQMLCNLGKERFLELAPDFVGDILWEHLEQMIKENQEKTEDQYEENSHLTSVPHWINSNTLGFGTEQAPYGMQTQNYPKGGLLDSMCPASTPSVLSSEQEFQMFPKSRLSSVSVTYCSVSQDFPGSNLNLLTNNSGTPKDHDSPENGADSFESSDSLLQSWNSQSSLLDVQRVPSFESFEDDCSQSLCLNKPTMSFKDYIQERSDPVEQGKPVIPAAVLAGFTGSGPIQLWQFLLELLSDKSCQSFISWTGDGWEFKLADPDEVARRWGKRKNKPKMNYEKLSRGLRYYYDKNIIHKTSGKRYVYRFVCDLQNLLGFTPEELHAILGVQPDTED
The note with it: protein: recombinant; tags: N-terminal GST; dsDNA, one strand shown. Summed up: as §1

A further experiment addresses T9, SPDEF (Homo sapiens, UniProt O95238 1-335).
T9 sequence: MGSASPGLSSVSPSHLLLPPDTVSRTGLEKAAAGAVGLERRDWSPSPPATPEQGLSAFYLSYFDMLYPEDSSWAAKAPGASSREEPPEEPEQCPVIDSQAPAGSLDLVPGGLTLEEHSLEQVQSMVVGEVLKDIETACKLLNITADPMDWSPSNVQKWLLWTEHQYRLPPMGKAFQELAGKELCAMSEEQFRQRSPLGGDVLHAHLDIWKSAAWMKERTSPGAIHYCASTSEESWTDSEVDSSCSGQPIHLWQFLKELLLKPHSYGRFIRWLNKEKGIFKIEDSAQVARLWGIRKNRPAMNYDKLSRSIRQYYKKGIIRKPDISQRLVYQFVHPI
The settings on record: protein: recombinant; tags: N-terminal GST; dsDNA, one strand shown. Summed up:
as §1

The target in a further experiment is T10, ETV7 (Homo sapiens, UniProt Q9Y603 1-341).
T10 sequence: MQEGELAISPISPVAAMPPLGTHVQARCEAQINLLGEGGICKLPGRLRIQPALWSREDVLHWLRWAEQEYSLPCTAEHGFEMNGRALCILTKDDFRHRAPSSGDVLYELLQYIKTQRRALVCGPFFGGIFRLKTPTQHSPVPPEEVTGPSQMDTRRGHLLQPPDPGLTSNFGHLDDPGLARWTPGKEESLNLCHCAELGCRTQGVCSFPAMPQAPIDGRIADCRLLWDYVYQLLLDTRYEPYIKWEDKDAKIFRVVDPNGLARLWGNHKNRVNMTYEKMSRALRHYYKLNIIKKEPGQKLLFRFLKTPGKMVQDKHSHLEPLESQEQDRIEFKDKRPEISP
The note with it: protein: recombinant; tags: N-terminal GST; dsDNA, one strand shown. Summed up: as §1

The target in another experiment is T11, ELF5 (Homo sapiens, UniProt Q9UKW6-2 1-255).
T11 sequence: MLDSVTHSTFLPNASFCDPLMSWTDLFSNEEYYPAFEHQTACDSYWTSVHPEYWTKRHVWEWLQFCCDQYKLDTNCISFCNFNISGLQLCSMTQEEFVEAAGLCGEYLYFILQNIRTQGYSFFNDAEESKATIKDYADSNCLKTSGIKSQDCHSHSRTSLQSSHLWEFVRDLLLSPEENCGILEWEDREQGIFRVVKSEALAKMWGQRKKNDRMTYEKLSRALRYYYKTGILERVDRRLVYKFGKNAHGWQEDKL
The settings on record: protein: recombinant; tags: N-terminal GST; dsDNA, one strand shown. In a few lines: as §1

For the next experiment, the target named is T12, ETV3 (Homo sapiens, UniProt P41162-2 1-143).
T12 sequence: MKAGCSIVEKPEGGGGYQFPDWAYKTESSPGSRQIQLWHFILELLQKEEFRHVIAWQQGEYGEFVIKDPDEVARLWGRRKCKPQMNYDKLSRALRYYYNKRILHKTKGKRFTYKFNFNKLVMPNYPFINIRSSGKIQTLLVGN
The note with it: protein: recombinant; tags: N-terminal GST; dsDNA, one strand shown. In a few lines: as §1

The next experiment deals with ETV6 (Homo sapiens, UniProt P41212 1-452). The settings on record: protein: recombinant; tags: N-terminal GST; dsDNA, one strand shown. Summed up:
as §1

ETV6, sequence (P41212 whole entry): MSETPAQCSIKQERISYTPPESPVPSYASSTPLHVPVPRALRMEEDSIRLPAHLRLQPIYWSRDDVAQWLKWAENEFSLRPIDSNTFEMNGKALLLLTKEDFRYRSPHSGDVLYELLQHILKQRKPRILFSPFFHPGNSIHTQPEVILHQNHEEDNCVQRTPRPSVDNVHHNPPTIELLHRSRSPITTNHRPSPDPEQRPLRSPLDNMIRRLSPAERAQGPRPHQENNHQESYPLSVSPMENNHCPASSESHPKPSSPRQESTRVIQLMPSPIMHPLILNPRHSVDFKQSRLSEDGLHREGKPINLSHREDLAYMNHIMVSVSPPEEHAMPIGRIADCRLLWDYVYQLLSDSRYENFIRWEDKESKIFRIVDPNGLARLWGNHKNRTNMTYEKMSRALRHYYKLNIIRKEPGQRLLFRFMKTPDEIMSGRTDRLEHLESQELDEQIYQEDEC
HSF1, sequence (Q00613 whole entry): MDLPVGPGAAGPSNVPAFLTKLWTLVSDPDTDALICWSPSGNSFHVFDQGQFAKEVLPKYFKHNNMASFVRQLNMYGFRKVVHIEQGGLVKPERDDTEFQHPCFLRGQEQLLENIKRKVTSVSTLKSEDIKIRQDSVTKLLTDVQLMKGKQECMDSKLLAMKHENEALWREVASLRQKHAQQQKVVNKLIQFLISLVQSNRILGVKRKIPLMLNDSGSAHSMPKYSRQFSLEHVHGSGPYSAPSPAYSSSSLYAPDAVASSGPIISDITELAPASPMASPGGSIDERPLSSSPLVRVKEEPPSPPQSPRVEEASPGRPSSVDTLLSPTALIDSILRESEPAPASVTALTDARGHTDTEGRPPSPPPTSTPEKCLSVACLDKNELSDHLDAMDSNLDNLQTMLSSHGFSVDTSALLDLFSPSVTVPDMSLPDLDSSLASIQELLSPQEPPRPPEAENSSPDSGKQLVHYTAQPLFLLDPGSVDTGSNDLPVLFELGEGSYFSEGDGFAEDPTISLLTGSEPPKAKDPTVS
CRX, sequence (O43186 whole entry): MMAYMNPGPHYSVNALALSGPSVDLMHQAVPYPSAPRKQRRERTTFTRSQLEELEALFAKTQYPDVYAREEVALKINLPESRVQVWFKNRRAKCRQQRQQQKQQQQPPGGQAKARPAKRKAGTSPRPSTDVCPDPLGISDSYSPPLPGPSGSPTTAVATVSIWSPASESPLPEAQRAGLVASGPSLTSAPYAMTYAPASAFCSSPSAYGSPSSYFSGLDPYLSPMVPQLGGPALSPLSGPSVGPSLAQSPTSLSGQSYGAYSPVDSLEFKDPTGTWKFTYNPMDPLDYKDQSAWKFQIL
ETV1, sequence (P50549 whole entry): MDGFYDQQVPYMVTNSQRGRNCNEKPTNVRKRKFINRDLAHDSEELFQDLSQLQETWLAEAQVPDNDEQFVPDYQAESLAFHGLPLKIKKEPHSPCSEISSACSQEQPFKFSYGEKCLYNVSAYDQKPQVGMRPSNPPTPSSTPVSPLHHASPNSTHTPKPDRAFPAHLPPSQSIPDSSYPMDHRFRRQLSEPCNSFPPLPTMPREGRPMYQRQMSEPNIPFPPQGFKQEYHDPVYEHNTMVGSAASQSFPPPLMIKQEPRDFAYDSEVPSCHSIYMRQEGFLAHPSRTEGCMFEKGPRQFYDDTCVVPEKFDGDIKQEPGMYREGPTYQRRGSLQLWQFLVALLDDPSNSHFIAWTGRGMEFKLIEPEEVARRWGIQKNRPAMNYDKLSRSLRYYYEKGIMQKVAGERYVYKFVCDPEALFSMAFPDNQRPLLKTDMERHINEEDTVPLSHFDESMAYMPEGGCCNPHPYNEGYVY

Regarding CGTACT, the binding signal in the experiment with FEV is 1.17 fold enrichment (6-mer frequency, TF over GST control); with ETV5, 1.22 fold enrichment (6-mer frequency, TF over GST control); with HSF1 it was 1.05 fold enrichment (6-mer frequency, TF over GST control); with SPIC, 1.12 fold enrichment (6-mer frequency, TF over GST control); with ELF4 it was 1.25 fold enrichment (6-mer frequency, TF over GST control); with ELK4, 1.22 fold enrichment (6-mer frequency, TF over GST control). For the same sequence, the binding signal with ETV2 is 1.35 fold enrichment (6-mer frequency, TF over GST control); with ELF3, 1.15 fold enrichment (6-mer frequency, TF over GST control); with CRX it was 1.07 fold enrichment (6-mer frequency, TF over GST control); with ETV1, 1.34 fold enrichment (6-mer frequency, TF over GST control); with ERF, 1.27 fold enrichment (6-mer frequency, TF over GST control); with ETV3L, 1.1 fold enrichment (6-mer frequency, TF over GST control). The binding signal in the experiment with ETS2 was 1.23 fold enrichment (6-mer frequency, TF over GST control); with SPDEF it was 1.11 fold enrichment (6-mer frequency, TF over GST control); in the experiment with ETV7, 1.1 fold enrichment (6-mer frequency, TF over GST control); in the experiment with ELF5 it was 1.2 fold enrichment (6-mer frequency, TF over GST control); in the experiment with ETV3 it was 1.2 fold enrichment (6-mer frequency, TF over GST control); with ETV6, 1.2 fold enrichment (6-mer frequency, TF over GST control).
